Source: PubChem BioAssay (Tox21)
Results filed as inconclusive are left out. The source made the active and inactive calls. Unless noted, calls follow the shape of the dose curve; as a rule, active = well fitted curve in the direction sought with a large enough effect in the repeat runs; inconclusive = weak or mixed curves; inactive = flat fitted curve, though single readings scatter.

Experiments:
[1] = qHTS assay to test for compound auto fluorescence at 535 nm (green) in HEK293 cells (AID 720680)
[2] = qHTS assay to test for compound auto fluorescence at 460 nm (blue) in HEK293 cell free culture (AID 720681)
Summary of the method: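 Compounds were added to cell-free DMEM with 10% FBS and fluorescence read directly. The blue channel used 405 nm excitation and 460 nm emission, with triamterene as the reference fluorophore.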

[3] = qHTS assay to test for compound auto fluorescence at 535 nm (green) in HEK293 cell free culture (AID 720682)
Summary of the method: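 Using fluorescein as calibrant, autofluorescence was quantified at 485/535 nm in cell-free DMEM containing 10% FBS after pintool addition of compound or vehicle.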

[4] = qHTS assay to test for compound auto fluorescence at 590 nm (red) in HEK293 cell free culture (AID 720683)
Summary of the method: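 Cell-free wells of DMEM with 10% FBS received compound, and intrinsic fluorescence was read at excitation/emission 540/590 nm. Values expressed as equivalence to Rose Bengal sodium.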

[5] = qHTS assay to test for compound auto fluorescence at 590 nm (red) in HepG2 cell free culture (AID 720684)
Summary of the method: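 Compounds are added to culture medium (MEM, 10% FBS) lacking cells, then fluorescence is read at excitation 540 nm, emission 590 nm, with Rose Bengal sodium as the equivalency standard.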

[6] = qHTS assay to test for compound auto fluorescence at 460 nm (blue) in HepG2 cell free culture (AID 720685)
Summary of the method: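 Compound (23 nL) or DMSO pinned into cell-free MEM with 10% FBS; blue fluorescence read at 405/460 nm excitation/emission, expressed as auto-fluorescence equivalency to triamterene.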

[7] = qHTS assay to test for compound auto fluorescence at 535 nm (green) in HepG2 cell free culture (AID 720686)
[8] = qHTS assay to test for compound auto fluorescence at 460 nm (blue) in HepG2 cells (AID 720687)
Summary of the method: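 HepG2 cells in MEM with 10% FBS, attached overnight at 37 C, were exposed to compound or DMSO for 1 hr at 37 C, 5% CO2. Blue fluorescence was read at 405/460 nm, with triamterene as reference fluorophore.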

[9] = target: Glucocorticoid receptor (Homo sapiens) (UniProt P04150); assay: qHTS assay to identify small molecule agonists of the glucocorticoid receptor (GR) signaling pathway (AID 720691; active = well fitted activation curve with a large enough effect in the signal ratio in the repeat runs, not every such curve was filed as active; the % refers to the signal ratio)
Summary of the method: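 Fluorescence intensity from LiveBLAzer B/G FRET substrate (2 h, room temperature) reports beta-lactamase expression driven by the glucocorticoid response element in GR-bla HeLa cells after 18 h compound exposure at 37 C.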

[10] = target: Glucocorticoid receptor (Homo sapiens) (UniProt P04150); assay: qHTS assay to identify small molecule antagonists of the glucocorticoid receptor (GR) signaling pathway (AID 720692; active = well fitted inhibition curve with a large enough effect in the signal ratio in the repeat runs, not every such curve was filed as active; the % refers to the signal ratio)
Summary of the method: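 HeLa GR-bla cells; cmpd + dex 5 nM final, 18 h 37 C; LiveBLAzer B/G FRET substrate 2 h RT; fluorescence intensity read. Antagonist mode, qHTS.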
% is scaled to controls: 0 for no effect and ±100 for the full control effect.

Glucocorticoid receptor (Homo sapiens), sequence (P04150 whole entry, looked up): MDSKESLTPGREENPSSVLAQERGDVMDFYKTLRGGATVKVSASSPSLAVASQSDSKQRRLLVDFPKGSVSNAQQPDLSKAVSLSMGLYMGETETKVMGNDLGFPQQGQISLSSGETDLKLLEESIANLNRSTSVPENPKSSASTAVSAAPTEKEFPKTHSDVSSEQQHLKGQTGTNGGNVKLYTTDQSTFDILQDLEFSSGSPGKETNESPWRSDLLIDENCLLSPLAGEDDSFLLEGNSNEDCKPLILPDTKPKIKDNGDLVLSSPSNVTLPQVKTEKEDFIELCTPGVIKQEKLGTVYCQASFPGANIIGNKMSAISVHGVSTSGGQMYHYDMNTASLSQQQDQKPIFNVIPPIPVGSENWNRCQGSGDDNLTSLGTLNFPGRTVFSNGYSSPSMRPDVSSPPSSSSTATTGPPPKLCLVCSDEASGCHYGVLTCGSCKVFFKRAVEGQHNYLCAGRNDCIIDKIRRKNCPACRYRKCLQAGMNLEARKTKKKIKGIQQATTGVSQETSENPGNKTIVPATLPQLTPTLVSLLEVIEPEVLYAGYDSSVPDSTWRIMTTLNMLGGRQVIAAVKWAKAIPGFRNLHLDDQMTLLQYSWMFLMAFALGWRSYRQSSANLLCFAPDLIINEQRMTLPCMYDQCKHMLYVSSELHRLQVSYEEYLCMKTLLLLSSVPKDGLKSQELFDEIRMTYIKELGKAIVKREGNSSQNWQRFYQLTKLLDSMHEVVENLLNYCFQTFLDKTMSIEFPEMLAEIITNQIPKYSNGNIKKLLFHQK

CC(=O)OC(C)C[N+](C)(C)C (stereo not drawn)
inactive: fluorescence, % of fluorescein [1] -0.0571% [at 18.6 µM] | fluorescence, % of fluorescent control [2] -0.0614% [at 18.6 µM] | activity change [3] -0.0135% [at 18.6 µM] | fluorescence, % of fluorescent control [4] 0.423% [at 18.6 µM] | fluorescence, % of Rose Bengal [5] -0.229% [at 18.6 µM] | fluorescence, % of fluorescent control [6] -0.0627% [at 18.6 µM] | fluorescence, % of fluorescein control [7] -0.0048% [at 18.6 µM] | fluorescence, % of fluorescent control [8] -0.0338% [at 18.6 µM] | Potency [9] | Potency [10]

CCCCCC
inactive: outcome [1] | Potency [2] | outcome [3] | outcome [4] | outcome [5] | Potency [6] | outcome [7] | Potency [8] | Potency [9]

CC(C)C1CCC(C(=O)N[C@H](Cc2ccccc2)C(=O)O)CC1 (stereo partly drawn)
inactive: outcome [1] | Potency [2] | outcome [3] | outcome [4] | outcome [5] | Potency [6] | outcome [7] | Potency [8] | Potency [9]

C=CCOC(=O)COCCC(C)C
inactive: outcome [1] | Potency [2] | outcome [3] | outcome [4] | outcome [5] | Potency [6] | outcome [7] | Potency [8] | Potency [9]

O=C(/C=C/c1ccc([N+](=O)[O-])cc1)c1ccccc1
inactive: outcome [1] | Potency [2] | outcome [3] | outcome [4] | outcome [5] | Potency [6] | outcome [7] | Potency [8] | Potency [9]

C1CCCCC1
inactive: outcome [1] | Potency [2] | outcome [3] | outcome [4] | outcome [5] | Potency [6] | outcome [7] | Potency [8] | Potency [9] | Potency [10]

CC(=O)NCCO
inactive: outcome [1] | Potency [2] | outcome [3] | outcome [4] | outcome [5] | Potency [6] | outcome [7] | Potency [8] | Potency [9] | Potency [10]

COc1ccc(-c2cc(C(F)F)nn2-c2ccc(S(N)(=O)=O)cc2)cc1F
inactive: outcome [1] | Potency [2] | outcome [3] | outcome [4] | outcome [5] | Potency [6] | Potency [8]

O=NN(CCCl)C(=O)NCCCl
inactive: outcome [1] | Potency [2] | outcome [3] | outcome [4] | outcome [5] | Potency [6] | outcome [7] | Potency [8] | Potency [9] | Potency [10]

O=C(C(=O)c1ccco1)c1ccco1
inactive: outcome [1] | Potency [2] | outcome [3] | outcome [4] | outcome [5] | Potency [6] | outcome [7] | Potency [8] | Potency [9] | Potency [10]

CC(C)(O)c1coc(S(=O)(=O)NC(=O)Nc2c3c(cc4c2CCC4)CCC3)c1
inactive: outcome [1] | Potency [2] | outcome [3] | outcome [4] | outcome [5] | Potency [6] | outcome [7] | Potency [8] | Potency [9] | Potency [10]

C=Cc1ccc(OC(C)=O)cc1
inactive: outcome [1] | Potency [2] | outcome [3] | outcome [4] | outcome [5] | Potency [6] | outcome [7] | Potency [8] | Potency [9] | Potency [10]

CC(C)C(=O)OCCOc1ccccc1
inactive: outcome [1] | Potency [2] | outcome [3] | outcome [4] | outcome [5] | Potency [6] | outcome [7] | Potency [8] | Potency [9] | Potency [10]

CC1=C2[C@@H]([C@H](C)CC[C@H]2/C=C(\C)C(=O)O)[C@H](O)C1
inactive: outcome [1] | Potency [2] | outcome [3] | outcome [4] | outcome [5] | Potency [6] | outcome [7] | Potency [8] | Potency [9] | Potency [10]

CC(C)c1ccc(C(=O)N=C(N)N)cc1S(C)(=O)=O
inactive: outcome [1] | Potency [2] | outcome [3] | outcome [4] | outcome [5] | Potency [6] | outcome [7] | Potency [8] | Potency [9] | Potency [10]

CC12CC3CC(C)(C1)CC(N)(C3)C2
inactive: outcome [1] | Potency [2] | outcome [3] | outcome [4] | outcome [5] | Potency [6] | outcome [7] | Potency [8] | Potency [9] | Potency [10]

O=C(O)CCS
inactive: outcome [1] | Potency [2] | outcome [3] | outcome [4] | outcome [5] | Potency [6] | Potency [8]

Cc1ccc(S(=O)(=O)NC(=O)NC2CCCCC2)cc1
inactive: outcome [1] | Potency [2] | outcome [3] | outcome [4] | outcome [5] | Potency [6] | outcome [7] | Potency [8] | Potency [9] | Potency [10]

O=C1c2ccccc2C(=O)c2c(O)ccc(O)c21
inactive: outcome [1] | Potency [2] | outcome [3] | outcome [4] | outcome [5] | Potency [6] | Potency [8] | Potency [9]

CN(C)CC/C=C1\c2ccccc2Sc2ccc(Cl)cc21
inactive: outcome [1] | Potency [2] | outcome [3] | outcome [4] | outcome [5] | Potency [6] | outcome [7] | Potency [8] | Potency [9] | Potency [10]

CC(C)(C)NCC(O)COc1cccc2c1C[C@H](O)[C@H](O)C2 (stereo partly drawn)
inactive: fluorescence, % of fluorescein [1] 0.0671% [at 18.6 µM] | fluorescence, % of fluorescent control [2] 0.0347% [at 18.6 µM] | activity change [3] 0.0167% [at 18.6 µM] | fluorescence, % of fluorescent control [4] 0.19% [at 18.6 µM] | fluorescence, % of Rose Bengal [5] -0.334% [at 18.6 µM] | fluorescence, % of fluorescent control [6] 0.0077% [at 18.6 µM] | fluorescence, % of fluorescein control [7] -0.0012% [at 18.6 µM] | fluorescence, % of fluorescent control [8] 0.0012% [at 18.6 µM] | Potency [9] | Potency [10]
